Test results reported in PubChem BioAssay (NCI).
Compounds without any hit were thinned out: in the full panel of roughly 79,000, 15% have a hit. A number with no mark means an inactive call. Calls of active or inactive are those of the source. No stated cut-off is given here; in the data, active means growth inhibition above about 70%; inactive means the rest. Where a SMILES comes first, the peptide text is derived from it. [ ]: non-standard residue; d: D form. The star is where a group is joined. Nle = CCCC[CH](N)C(=O)O; Cbz = O=C(OCc1ccccc1)*

Columns and labels:
[1] = NCI Yeast Anticancer Drug Screen. Data for the rad50 strain (AID 155);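 further: 0% = growth of vehicle-only cultures of the same strain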; conditions: S. cerevisiae rad50 strain growth inhibition; at 50.0 µM; active compounds read high
Summary of the method: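 A DNA repair-deficient yeast mutant serves as the test organism; compound-induced growth inhibition is calculated against vehicle-treated cells.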

[2] = NCI Yeast Anticancer Drug Screen. Data for the mec2-1 strain (AID 157); conditions: S. cerevisiae mec2-1 strain, at 50.0 µM, active compounds read high
Summary of the method: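 Growth inhibition is read against vehicle-treated controls after compound exposure of the mec2-1 yeast strain, which is defective in DNA damage repair or cell cycle control.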

[3] = NCI Yeast Anticancer Drug Screen. Data for the sgs1 mgt1 strain (AID 161);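 further: 0% = growth of cultures given vehicle only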; conditions: S. cerevisiae sgs1 mgt1 strain, at 50.0 µM, active compounds read high
Summary of the method: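 This yeast growth screen uses a strain with defined DNA-repair lesions; compound-treated growth is compared with vehicle-treated growth.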

[4] = NCI Yeast Anticancer Drug Screen. Data for the cln2 rad14 strain (AID 165);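 further: 0% = growth equal to vehicle treated cultures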; conditions: S. cerevisiae cln2 rad14 strain, at 50.0 µM, active compounds read high
Summary of the method: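 Growth inhibition, relative to vehicle-treated controls, is the read-out. The test organism is a yeast strain with defined genetic alterations, cln2 rad14.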

[5] = NCI Yeast Anticancer Drug Screen. Data for the bub3 strain (AID 167); conditions: S. cerevisiae bub3 mutant strain, at 50.0 µM, active compounds read high
Summary of the method: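 Inhibition values come from growth of compound-treated mutant yeast normalised to vehicle-treated controls.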

[6] = NCI Yeast Anticancer Drug Screen. Data for the mlh1 rad18 strain (AID 175); conditions: S. cerevisiae mlh1 rad18 strain growth inhibition; at 50.0 µM; active compounds read high
Summary of the method: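 Cells of a genetically altered yeast strain, deficient in DNA damage repair, were treated with compound. Their growth was then compared with that of vehicle-treated cultures to give inhibition.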

SMILES	growth inhibition [1]	growth inhibition [2]	growth inhibition [3]	growth inhibition [4]	growth inhibition [5]	growth inhibition [6]
COc1cc2cc[n+]3c(C)c4ccc(OC)c(OC)c4cc3c2cc1OC (tested in a mixture with another compound)	-4.15%	17.2%	-5.3%	-10.8%	-3.55%	6.65%
CCCCCC1SCC(=O)N1c1nncs1 (stereo unspecified)	-1.7%	-21.1%	14.3%	5.85%	6.65%	12.5%
Cn1ncnc1CCc1ccccc1	-10.3%	-3.9%	-40.5%	-4.55%	-14%	-21.1%
c1cc2c3c(cccc3c1)N=S=N2	25.4%	-7.45%	10.1%	-62.6%	20.9%	12.2%
CCOC(=O)C(CNCc1ccccc1)C1CCCCC1 (stereo unspecified)	8.65%	1.65%	18.2%	-0.7%	5.85%	16.1%
CC12CCC3c4ccc(Cc5ccc([N+](=O)[O-])cc5)cc4CCC3C1CCC2=O (stereo unspecified)	32.6%	9.2%	10.8%	19.7%	1.05%	25.6%
Cc1ccc(NC(=O)c2ccccc2[N+](=O)[O-])cc1	12.5%	15.8%	0.1%	20.4%	-2.1%	-10.2%
COc1ccc(C2N(c3ccccc3)OC(=O)N2c2ccccc2)cc1 (stereo unspecified)	43.8%	7.2%	16.1%	9.1%	14.4%	20.8%
Cc1cccc2nnc(CCCc3nnc4cccc(C)n34)n12	-0.85%	1.85%	-22.1%	-34.4%	-8.8%	-6.3%
C#Cc1c(C)c(/C=C/C(C)=C/C=C/C(C)=C/C(=O)OC)n(C)c1C	12.2%	4.7%	20.3%	10.8%	23.6%	23.4%
COc1ccccc1C1c2cc3c(cc2OC(O)(CO)C1C(=O)O)OCO3 (stereo unspecified) (tested in a mixture with another compound)	-18.4%	-22.7%	-15.3%	-14%	-20.6%	-3.15%
CCCCC1(CC)COC2(CCCCC2)OC1	17.1%	37%	13.3%	-22.2%	6.85%	6.95%
COc1cc(C2C3=C(CCCC3=O)N(c3ccc(C)cc3)C3=C2C(=O)CCC3)c([N+](=O)[O-])cc1OC	-10.8%	-4.2%	2.65%	2.2%	4.3%	-0.3%
CC(C)[N+](=C1O[B-](c2ccccc2)(c2ccccc2)O[B-]1(c1ccccc1)[C+]1CCCCC1)C(C)C (stereo unspecified)	-51.1%	-4.45%	10.8%	19.8%	2.15%	2.2%
CC(C)CC(=O)c1ccc2ccccc2c1O	-0.1%	-17.1%	6.7%	-12.2%	-14.2%	5.95%
N#Cc1cc2c(n(C3OC(CO)C(O)C(O)C3O)c1=S)CCCCC2 (stereo unspecified)	-3.95%	-16%	-3.75%	-0.75%	5.65%	24.1%
Oc1ccc2ccccc2c1/C=N\Sc1ccc(Br)cc1	35.1%	37.5%	64.2%	28.5%	32.2%	49.5%
Cc1cc([N+](=O)[O-])ccc1NC(=O)c1c(Cl)c(Cl)c(C(=O)Nc2ccc([N+](=O)[O-])cc2C)c(Cl)c1Cl	38.5%	28.1%	34.9%	-34%	7.9%	45.1%
CC(C)OP(=O)(c1ccccc1)c1ccc2c(c1)OCCOCCOCCOCCO2 (stereo unspecified)	-3.05%	-2.2%	0.75%	7.05%	-2.1%	24.7%
COC(=O)C12C=CC(C1)n1c(=O)n(-c3ccccc3)c(=O)n12 (stereo unspecified)	-8.55%	7.25%	0.5%	-0.2%	4.4%	-2.9%
CCOC(=O)CCC(C(=O)OCC)N1C(=O)c2ccccc2C1=O (stereo unspecified)	1%	6.75%	8.25%	11.8%	23.8%	-1.7%

SMILES	growth inhibition [1]	growth inhibition [2]	growth inhibition [3]	growth inhibition [4]	growth inhibition [5]	growth inhibition [6]
CC(C)CCCC(C)C1CCC2C3C(O)CC4CCCCC4(C)C3CCC12C (stereo unspecified)	96.7% (active)	97.8% (active)	98% (active)	95.2% (active)	95.7% (active)	97.9% (active)
COc1cc(NCc2ccc3c(c2)OCO3)c([N+](=O)[O-])cc1OC	5.15%	11.3%	6.6%	-8.6%	4.3%	-15.7%
Nc1nc(NCCO)c(N=O)c(=O)[nH]1	5.1%	-4.1%	-2.3%	13.4%	10.1%	13.4%
Cc1ccc(S(=O)(=O)N(C)c2cc(Cl)c(C(=O)O)cc2Cl)cc1	-0.7%	-14.9%	5.85%	4.05%	-14.3%	15.1%
Cc1ccc(NC(=O)C(=O)C(C2C(C)CC(=O)C2CC(=O)O)[N+](=O)[O-])cc1 (stereo unspecified)	23.6%	11.7%	12.2%	17.7%	13.7%	30.6%
COc1ccc(C(C)c2cc3c(cc2OCC(=O)O)OCO3)cc1OC (stereo unspecified)	-7.65%	-10.2%	-6.85%	-4.8%	-0.2%	-3.2%
CCCCC(NC(=O)C(Cc1ccccc1)NC(=O)OCc1ccccc1)C(=O)O (stereo not drawn) (Cbz-Phe-[Nle]-OH; configuration not given here)	5.9%	-1.2%	-4.3%	-31.8%	-3.2%	9.05%
O=c1oc2ccccc2cc1-n1nnc2cc([N+](=O)[O-])ccc21	39%	24.1%	25.8%	-25.6%	12.8%	26.8%
COC1=C(OC)C(=O)C2=C(OCO2)C1=O	-1.05%	16.2%	4.2%	-1.35%	16.5%	-1.1%
CN(C)CCn1c(CO)nc2c1c(=O)n(C)c(=O)n2C	-9.95%	12.2%	-21.4%	-15.2%	0.1%	-5.6%
Nc1nc2c(C(=O)NCc3cccs3)nnn2c2cccc(Cl)c12	-6.25%	-1.45%	-5.35%	4.2%	-20.3%	7.05%
C=CCn1c(=O)c(C(=O)Nc2nc(C34CC5CC(CC(C5)C3)C4)cs2)c(O)c2ccccc21	-22.7%	-4.6%	-14.1%	4.4%	4.5%	-19.1%
Cc1ncc(C(=O)O)c(CO)c1N	7.45%	-15.9%	-14.8%	13.3%	-18.4%	4.8%
CCNc1nc(C)nc2c1cnn2C	5%	4.85%	-1.85%	-13.2%	17.8%	-1%
O=C1C(c2ccccc2)=C2c3ccccc3-c3ccccc3C2(O)C1c1ccccc1 (stereo unspecified)	91.8% (active)	94.8% (active)	94.4% (active)	91.5% (active)	90.9% (active)	94.2% (active)
CCOC(=O)/C(C#N)=N/Nc1ccc(S(=O)(=O)NC(C)=O)cc1	-16.6%	-10.5%	5.8%	11.5%	-2.95%	-4.4%
CCOC(=O)/C=C\C(=O)OCC	29.7%	2.55%	9.35%	10%	9.95%	-1.1%
OCC(O)c1ccccn1 (stereo unspecified)	5.5%	-18.8%	6.65%	-1.45%	2.55%	6.2%
CC(=O)NNc1nc(C)c(C(=O)NNC(=O)C(=O)Nc2c(C)cccc2C(C)(C)C)s1	26.6%	20.2%	13.2%	32.5%	24.9%	20.9%
COC(=O)CC1NC(=O)[C@]1(C)[C@H](C)O (stereo partly specified)	-37.1%	-16.2%	-33%	-14.3%	-48.4%	-48.9%
